The list is not random: actives were taken first. Their share in the collection is about 3.5%.
FadD28 FP inh – inhibitors of FadD28 bisubstrate probe binding, primary screen, biochemical, fluorescence polarization, single point; actives 0.22% (n = 360,000); Mycobacterium tuberculosis FadD28 fatty-acid-AMP ligase; inhibition, % at 12.5 µM; AID 588549, 2011; in the data active = inhibition above about 8.5%, passing the limit was not always enough
Rv3671c inh – Rv3671c serine protease inhibitors, primary screen, biochemical, fluorescence polarization, M. tuberculosis H37Rv. P9WHR9. inhibition, % at 5.96 µM. actives 0.048% (n = 320,000). AID 2606, 2010; in the data active = inhibition above about 38%;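 note: extracellular domain of Rv3671c used as enzyme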
Target sequence (P9WHR9 whole entry, looked up, the tested form may be a part): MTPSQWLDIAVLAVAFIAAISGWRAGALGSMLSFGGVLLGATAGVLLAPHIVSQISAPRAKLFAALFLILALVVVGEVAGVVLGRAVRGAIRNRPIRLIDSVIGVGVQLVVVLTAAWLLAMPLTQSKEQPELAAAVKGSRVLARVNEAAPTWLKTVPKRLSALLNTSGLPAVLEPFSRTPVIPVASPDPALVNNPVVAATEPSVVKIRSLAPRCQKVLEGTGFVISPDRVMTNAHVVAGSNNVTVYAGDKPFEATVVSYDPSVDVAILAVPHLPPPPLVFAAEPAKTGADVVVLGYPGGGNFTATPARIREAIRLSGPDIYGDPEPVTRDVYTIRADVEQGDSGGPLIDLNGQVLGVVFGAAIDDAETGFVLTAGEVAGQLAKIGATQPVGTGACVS
GDH-TPI counter-1 – GDH-TPI coupling enzyme inhibitors, primary screen, artefact control for M. tuberculosis FBA inhibitor project, biochemical, absorbance, full deck | GDH-TPI coupled enzyme counterscreen, NADH absorbance | inhibition, % at 4.8 µM | actives 1.2% (n = 360,000); in the data active = inhibition above about 30%
Mtb hypoxia inh – PubChem AID 1159583; fluorescence inhibition, % (no concentration beside the values); M. tuberculosis hypoxia-regulated fluorescent reporter, fluorescence; actives 0.1% (n = 300,000); in the data active = fluorescence inhibition mostly above about 23%, no sharp cut-off; inactive = mostly below about 17%
Mtb UGM inh – M. tuberculosis UGM enzyme inhibitors, primary screen, biochemical, fluorescence polarization, single point; purified UGM, fluorescence polarization probe displacement; actives 0.06% (n = 320,000); AID 504406, 2011; inhibition, % at 10 µM; in the data active = inhibition above about 10%, passing the limit was not always enough
FBA Mtb inh – Mtb FBA enzyme inhibitors, primary screen, biochemical, fluorescence, strain H37Rv. Fructose-bisphosphate aldolase (Mycobacterium tuberculosis (strain ATCC 25618 / H37Rv)), …. purified M. tuberculosis FBA, fluorescence read-out. inhibition, % at 1 µM. actives 2.3% (n = 360,000). AID 588726, 2011
Mtb FBA inh conf – M. tuberculosis aldolase blockers, biochemical, fluorescence, strain H37Rv, confirmation; shares compounds with FBA Mtb inh; purified M. tuberculosis FBA, fluorescence read-out; inhibition, % at 1 µM; actives 78% (n = 5,600)
GDH-TPI counter-2 – GDH-TPI coupling enzyme inhibitors, artefact control for M. tuberculosis FBA inhibitor project, biochemical, fluorescence, high throughput. shares compounds with FBA Mtb inh. GDH-TPI coupled enzyme counterscreen. inhibition, % at 1 µM. actives 81% (n = 5,600). AID 652141, 2013; in the data active = inhibition above about 10%
Hits are given with their value. Cut-off read from the data, not from the text of the source, unless noted: active = inhibition above about 27%; inactive = the rest.

Screening OCc1ccc(-c2nn(Cc3ccccc3)c3ccccc23)o1 returned FadD28 FP inh inactive, Rv3671c inh inactive, GDH-TPI counter-1 inactive, Mtb hypoxia inh inactive, Mtb UGM inh inactive, FBA Mtb inh 58, Mtb FBA inh conf 82 and GDH-TPI counter-2 67.
`CC1(C)Cc2nc(N3CCCC3)c(C#N)cc2CO1` gave FadD28 FP inh inactive, Rv3671c inh inactive, GDH-TPI counter-1 inactive, Mtb hypoxia inh inactive, Mtb UGM inh inactive, FBA Mtb inh 110, Mtb FBA inh conf 66 and GDH-TPI counter-2 50.
Screening COC(=O)c1ccc(C2Nc3ccccc3NC3=C2C(=O)CC(C)(C)C3)cc1 (centres undefined) returned FadD28 FP inh inactive, Rv3671c inh inactive, GDH-TPI counter-1 inactive, Mtb hypoxia inh inactive, Mtb UGM inh inactive and FBA Mtb inh inactive.
For CCOC1OC(C(=O)NCc2nc3ccccc3[nH]2)=CC(c2ccc(C(F)(F)F)cc2)C1CCCO (centres undefined) the results were Mtb hypoxia inh inactive.
For CC(=O)NN1C(=O)c2ccccc2NC1c1ccco1 (centres undefined) the results were FadD28 FP inh inactive, Rv3671c inh inactive, GDH-TPI counter-1 inactive, Mtb UGM inh inactive, FBA Mtb inh 32, Mtb FBA inh conf 39 and GDH-TPI counter-2 23.
`COCCCNC(=O)c1c(NC(=O)c2ccccc2)n(Cc2ccccc2)c2nc3ccccc3nc12` gave FadD28 FP inh inactive, Rv3671c inh inactive, GDH-TPI counter-1 inactive, Mtb hypoxia inh inactive, Mtb UGM inh inactive and FBA Mtb inh inactive.
`CC1(C(=O)N(CC(=O)NC2CCCC2)Cc2ccccc2)CC(=O)N=C2C=CC=CN21` (centres undefined) gave FadD28 FP inh inactive, Rv3671c inh inactive, GDH-TPI counter-1 inactive, Mtb hypoxia inh inactive, Mtb UGM inh inactive, FBA Mtb inh 109.2, Mtb FBA inh conf 139.6 and GDH-TPI counter-2 108.5.
Screening CCc1ccccc1N(C(=O)c1snc(C(N)=O)c1N)C(C(=O)NCC1CCCO1)c1ccc(OC)c(OC)c1 (centres undefined) returned FadD28 FP inh inactive, GDH-TPI counter-1 inactive, Mtb hypoxia inh inactive, FBA Mtb inh 62, Mtb FBA inh conf active and GDH-TPI counter-2 active.
`O=C(NCCc1ccc(F)cc1)c1coc(=O)c(Br)c1` gave FadD28 FP inh inactive, Rv3671c inh inactive, GDH-TPI counter-1 inactive, Mtb hypoxia inh inactive, Mtb UGM inh inactive and FBA Mtb inh inactive.
CCOC(=O)C1CCN(C(=O)Nc2ccc3snnc3c2)CC1 was read as FadD28 FP inh inactive, Rv3671c inh inactive, GDH-TPI counter-1 inactive, Mtb hypoxia inh inactive, Mtb UGM inh inactive and FBA Mtb inh inactive.
COc1cccc2[nH]c(=O)c(-c3ccccc3)cc12 was read as FadD28 FP inh inactive, Rv3671c inh inactive, GDH-TPI counter-1 inactive, Mtb hypoxia inh inactive, Mtb UGM inh inactive, FBA Mtb inh 71, Mtb FBA inh conf 47 and GDH-TPI counter-2 39.
Nc1c(-c2ccccc2)n[nH]c1-c1ccccc1 was read as FadD28 FP inh inactive, Rv3671c inh inactive, GDH-TPI counter-1 inactive, Mtb hypoxia inh inactive, Mtb UGM inh inactive, FBA Mtb inh 40, Mtb FBA inh conf 72 and GDH-TPI counter-2 50.
Cc1cc(NCCCn2ccnc2)n2nc(-c3ccc(Cl)cc3)cc2n1 was read as FadD28 FP inh inactive, Rv3671c inh inactive, GDH-TPI counter-1 inactive, Mtb hypoxia inh inactive, Mtb UGM inh inactive and FBA Mtb inh inactive.
CC1(C)Cc2nc(N3CCOCC3)c(C#N)cc2CO1 was read as FadD28 FP inh inactive, Rv3671c inh inactive, GDH-TPI counter-1 inactive, Mtb hypoxia inh inactive, Mtb UGM inh inactive, FBA Mtb inh 49, Mtb FBA inh conf 37 and GDH-TPI counter-2 35.
For Cn1cc(C(=O)N2CCC3(CC2)OCCO3)c2c3ccccc3n(C)c2c1=O the results were FadD28 FP inh inactive, Rv3671c inh inactive, GDH-TPI counter-1 inactive, Mtb hypoxia inh inactive, Mtb UGM inh inactive, FBA Mtb inh 40, Mtb FBA inh conf 79 and GDH-TPI counter-2 59.
CCC1=C(OC(=O)N(CC)CC)N2C(=O)OC(=NCc3ccccc3)[C@]2(C)C2C1=CCC1C(=O)NC(=O)C12 (some centres undefined) was read as Mtb hypoxia inh inactive.
O=C(NN=Cc1ccc(Cl)cc1)c1nc2ccc([N+](=O)[O-])cc2c(=O)[nH]1 was read as Mtb hypoxia inh inactive.
For OC1c2c(F)cccc2N=C2CCCCN21 (centres undefined) the results were FadD28 FP inh inactive, GDH-TPI counter-1 inactive, FBA Mtb inh 38, Mtb FBA inh conf 176 and GDH-TPI counter-2 162.
For CC1=C(C)C(=O)N(C(C)CCc2ccccc2)C1=O (centres undefined) the results were FadD28 FP inh inactive, Rv3671c inh inactive, GDH-TPI counter-1 inactive, Mtb hypoxia inh inactive, Mtb UGM inh inactive, FBA Mtb inh 39.6, Mtb FBA inh conf 89.0 and GDH-TPI counter-2 74.7.
Screening Fc1ccc(-c2ccc(C=Nn3cnnc3)o2)cc1Cl returned Mtb hypoxia inh inactive.
COc1ccc(C=NNC(=O)CCC(=O)Nc2ccc(Br)cc2)c(OC)c1 was read as Mtb hypoxia inh inactive.
Cc1coc2c1c(C)cc1oc(=O)c(CC(=O)NCCC(=O)O)c(C)c12 was read as FadD28 FP inh inactive, Rv3671c inh inactive, GDH-TPI counter-1 inactive, Mtb hypoxia inh inactive, Mtb UGM inh inactive, FBA Mtb inh 90.8, Mtb FBA inh conf 61.7 and GDH-TPI counter-2 56.6.
For Oc1ccccc1C=Nn1cnnc1 the results were Mtb hypoxia inh inactive.
`CCOC(=O)N1CCN(C(=O)c2cc(-c3ccc(OCC)cc3)nc3ccccc23)CC1` gave FadD28 FP inh inactive, Rv3671c inh inactive, GDH-TPI counter-1 inactive, Mtb hypoxia inh inactive, Mtb UGM inh inactive, FBA Mtb inh 77, Mtb FBA inh conf 103 and GDH-TPI counter-2 71.
For COc1ccc(CNc2oc(C)nc2C#N)cc1 the results were FadD28 FP inh inactive, Rv3671c inh inactive, GDH-TPI counter-1 inactive, Mtb hypoxia inh inactive, Mtb UGM inh inactive and FBA Mtb inh inactive.
COc1ccc2cc(C(=O)C3CCCN(C(=O)c4cnccn4)C3)ccc2c1 (centres undefined) was read as FadD28 FP inh inactive, Rv3671c inh inactive, GDH-TPI counter-1 inactive, Mtb hypoxia inh inactive, Mtb UGM inh inactive, FBA Mtb inh 88.5, Mtb FBA inh conf 54.9 and GDH-TPI counter-2 45.2.
